# Assay results as given in PubChem BioAssay (NCATS).
# A number with no mark means an inactive call. Results filed as inconclusive are left out. Entries that show only a call come without a potency. Activity calls are given as the source filed them. Unless noted, the call rests on the fitted dose curve; in most records, active means well fitted curve in the direction sought with a large enough effect; inconclusive means small, poorly fitted or top-dose-only effect, or another doubt; inactive means no such curve, though single readings can be large; an effect the other way counts as inactive or inconclusive.
# How the values were obtained:
# [1] = qHTS for Inhibitors of the Functional Ribonucleoprotein Complex (vRNP) of Lassa (LASV) Arenavirus: LASV Primary Screen - GLuc reporter signal (AID 1347082; calls by dose curve; tested in HEK293 reporter line; further: nearly all actives have a fitted effect of over 60% in size; further: potency means the concentration at half of the fitted maximal effect)
# [2] = qHTS for Inhibitors of the Functional Ribonucleoprotein Complex (vRNP) of Lassa (LASV) Arenavirus: Viability assay - alamar blue signal for LASV Primary Screen (AID 1347083; calls by dose curve; tested in HEK293 reporter line; further: nearly all actives have a fitted effect of over 80% in size; further: potency means the concentration at half of the fitted maximal effect)
# [3] = qHTS for Inhibitors of the Functional Ribonucleoprotein Complex (vRNP) of Lymphocytic Choriomeningitis Arenaviruses (LCMV): Viability assay - alamar blue signal for LCMV Primary Screen (AID 1347085; calls by dose curve; tested in HEK293 reporter line; further: nearly all actives have a fitted effect of over 80% in size; further: potency means the concentration at half of the fitted maximal effect)
# [4] = target: Nucleoprotein (Lymphocytic choriomeningitis virus (strain Armstrong)) (UniProt P09992); assay: qHTS for Inhibitors of the Functional Ribonucleoprotein Complex (vRNP) of Lymphocytic Choriomeningitis Arenaviruses (LCMV): LCMV Primary Screen - GLuc reporter signal (AID 1347086; calls by dose curve; further: nearly all actives have a fitted effect of over 70% in size; further: potency means the concentration at half of the fitted maximal effect)
# [5] = Validation of Assay for Modulators of Lamin A Splicing (AID 1459; active means well fitted curve in the direction sought with a large enough effect in the signal ratio; the % refers to the signal ratio;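 further: cells exposed to compound for two days before reading; ratio rise marks activators and ratio drop marks inhibitors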)
# Summary of the method: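 Readout: ratio of GFP (500-530 nm) to RFP (575-640 nm) total object intensity by 488 nm laser-scanning cytometry after 48 hrs. Cells were HeLa S3 clones carrying lamin A-EGFP minigene plus DsRed2 viability reporter; vehicle 0.5% DMSO final.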
# [6] = target: DNA repair nuclease/redox regulator APEX1 (Homo sapiens) (UniProt P27695); assay: qHTS Validation Assay for Inhibitors of the Human Apurinic/apyrimidinic Endonuclease 1 (APE1) (AID 1705;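 further: TAMRA fluorescence gain over two minutes as APE1 cuts a quenched THF abasic duplex; series mostly up to about 57 µM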)
# Summary of the method: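 Read-out: TAMRA fluorescence (525 nm ex, 598 nm em) from cleavage of a quenched THF abasic-site duplex, 50 nM final; activity taken as intensity change between third and first of three reads 60 s apart.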
# [7] = Counterscreen for APE1 Inhibitors: Fluorescent Dye Displacement Validation Assay (AID 1707)
# Summary of the method: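 Reaction mixture of 250 nM Thiazole Orange and 50 nM double-stranded abasic-site DNA was dispensed, compounds were pin-transferred, and fluorescence was read at endpoint (480 nm ex, 540 nm em). Reduced fluorescence indicated dye displacement by DNA binding.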
# [8] = target: Endonuclease 4 (Escherichia coli (strain K12)) (UniProt P0A6C1); assay: Counterscreen for APE1 Inhibitors: qHTS Validation Assay for Inhibitors of Endonuclease IV (AID 1708)
# Summary of the method: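 Read-out: fluorescence rise (ex 525/em 598 nm) from incision of a TAMRA/BHQ-2 double-stranded THF abasic-site substrate (50 nM), measured kinetically; third-minus-first read difference gave reaction progress. Enzyme 2 nM.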
# [9] = qHTS for differential inhibitors of proliferation of Plasmodium falciparum line 3D7 (AID 1876);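 further: parasite growth measured after three days of culture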
# [10] = qHTS for differential inhibitors of proliferation of Plasmodium falciparum line D10 (AID 1877);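 further: parasites grown with compound for 72 h before DNA staining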
# [11] = qHTS for differential inhibitors of proliferation of Plasmodium falciparum line Dd2 (AID 1882); settings: Potency: Plasmodium falciparum Dd2 proliferation inhibition;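 further: series mostly up to about 29 µM; compound exposure of 72 h on infected erythrocytes; nearly all actives have a fitted effect of over 65% in size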
# Summary of the method: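 RBC culture, 0.3% parasitemia / 2.5% Hct final; cpd added by pin tool in DMSO; 72 h, 37 C, 5% CO2; lysis buffer + SYBR Green I, o/n RT dark; FI 485/535; norm. to artemisinin 0.29 uM and DMSO.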
# [12] = qHTS for differential inhibitors of proliferation of Plasmodium falciparum line HB3 (AID 1886); settings: Potency: Plasmodium falciparum HB3 proliferation inhibition;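 further: parasites grown with compound for 72 h before SYBR Green readout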
# [13] = qHTS Assay for Modulators of Human Peripheral Myelin Protein 22 (PMP22) Expression/Activity (AID 1967; active means well fitted curve in the direction sought with a large enough effect in the signal ratio; the % refers to the signal ratio)
# Summary of the method: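 Mouse MSC80 Schwann line, Pmp22 promoter–CBG68 reporter, EF-alpha–CBR internal control. 24h compound exposure, 37 °C/5% CO2, DMEM + 10% FBS. Readout: corrected green/red luminescence ratio, normalized to untreated cells; concentration-response curves fitted and classified.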
# [14] = target: Ferritin light chain (Equus caballus) (UniProt P02791); assay: qHTS Validation Assay for Identification of Novel General Anesthetics (AID 2323); further: series mostly up to about 77 µM
# Summary of the method: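 10 uM horse-spleen apoferritin + 1-AMA (50% saturated, PBS); cpd pin-transferred, 10 min RT. Ex 380/Em 535 nm endpoint. Activity normalized between free 1-AMA and 1-AMA/apoferritin; 4-parameter Hill fit of concentration-response.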
# [15] = target: ATP-dependent DNA helicase Q1 (Homo sapiens) (UniProt P46063); assay: qHTS Validation Assay for Inhibitors of RecQ-Like Dna Helicase 1 (RECQ1) (AID 2353)
# Summary of the method: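 RECQ1T1 50 nM; forked duplex (20 bp + 30-nt ss tails) 200 nM, ATP 2 mM final; pH 8.0, 2 mM MgCl2, 2.5 ug/ml poly(dI-dC); 15 min compound preincubation; discontinuous kinetic read over 2 h at RT.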
# [16] = Validation screen for inhibitors of Lassa infection (AID 463096; calls by dose curve)
# [17] = Validation screen for small molecules that induce DNA re-replication in MCF 10A normal breast cells (AID 463097); further: nearly all actives have a fitted effect of over 60% in size
# Summary of the method: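 250 MCF 10A cells/well; compound pin-transferred; 48 hr, 37 C, 5% CO2; Hoechst 40 min; imaged 405/500-530 nm. Hits = more high-intensity nuclei.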
# [18] = Quantitative high throughput screen for delayed death inhibitors of the malarial parasite plastid, 96 hour incubation (AID 488745);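 further: luciferase-expressing P. falciparum in erythrocytes at 2% hematocrit and 0.1% parasitemia; series mostly up to about 29 µM; nearly all actives have a fitted effect of over 70% in size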
# Summary of the method: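 Luciferase-expressing P. falciparum, infected RBCs 2% Hct/0.1% parasitemia (final); 96 h cpd exposure, 37 C, 5% CO2; RPMI 1640 + 0.5% Albumax, bicarbonate, gentamycin. Readout: luminescence loss = growth inhibition.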
# [19] = Quantitative high throughput screen for delayed death inhibitors of the malarial parasite plastid, 48 hour incubation (AID 488752); further: nearly all actives have a fitted effect of over 65% in size
# Summary of the method: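 Luciferase-expressing P. falciparum in RBCs, 2% Hct, 0.1% parasitemia final; RPMI 1640 + 0.5% Albumax; 48 h, 37 C, 5% CO2; luminescence readout, signal drop = growth inhibition.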
# [20] = target: M-phase phosphoprotein 8 (Homo sapiens) (UniProt Q99549); assay: qHTS Validation Assay for Inhibitors for MPP8 Chromodomain Interactions with Methylated Histone Tails (AID 488949); further: potency means the concentration at half of the fitted maximal effect; nearly all actives have a fitted effect of over 55% in size
# Summary of the method: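 AlphaScreen read-out: streptavidin donor and nickel chelate acceptor beads (final 10 ug/mL), 30 min in the dark at RT. Complex of 50 nM MPP8 and 50 nM b-H3(1-18)K9me3 peptide had been exposed to compounds for 30 min beforehand.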
# [21] = target: Transient receptor potential cation channel subfamily V member 1 (Homo sapiens) (UniProt Q8NER1); assay: HTS Assay for Compounds that Act as Enhancers of the Vanilloid Receptor 1 (AID 488979)
# Summary of the method: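 TRPV1 cells loaded with Fluo-8 calcium dye; compound added and Ca2+ signal (ex 480/em 520 nm) followed 3 min, then capsaicin at EC20 added and read 2 more min to detect enhancement.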
# [22] = target: Thyrotropin receptor (Homo sapiens) (UniProt P16473); assay: qHTS Assay for Antagonists of the Thyroid Stimulating Hormone Receptor (AID 488980); further: series mostly up to about 58 µM
# Summary of the method: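 TSHR-HEK293 cells; 70 uM RO 20-1724 PDE inhibitor; compound + EC80 TSH (4 nM final); anti-cAMP cryptate antibody/cAMP-d2 in lysis buffer, 30 min RT; HTRF 665/620 nm read.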
# [23] = target: Thyrotropin-releasing hormone receptor (Homo sapiens) (UniProt P34981); assay: qHTS for Small Molecule Agonists and Allosteric Enhancers of Human TRH Receptor: Validation Screen for Agonists (AID 493127;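 active means calcium activation more than 3 SD above the typical response in the agonist read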;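 further: intracellular calcium rise by fluo-8 fluorescence before TRH EC20 addition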); settings: TRH receptor agonist cell assay; at 2 µM; hits give high values
# Summary of the method: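 Read-out: intracellular calcium release measured kinetically by FDSS (fluo-8, ex 480/em 530 nm), 1 reading/s after a 10-cycle baseline. TRHR cells, 2000/well, cultured 18 h at 33.5C, dye-loaded at room temp. Compound-evoked positive calcium signal flags agonists.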
# [24] = target: Galactokinase (Homo sapiens) (UniProt P51570); assay: qHTS Validation Assay for Inhibitors of Human Galactokinase (GALK) (AID 493189)
# Summary of the method: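 Luminescence from leftover ATP (Kinase-Glo Plus, 10 min) served as read-out after a 1 h room-temperature reaction of 5 nM GALK, 100 uM galactose and 35 uM ATP at pH8.0.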
# [25] = target: Voltage-gated inwardly rectifying potassium channel KCNH2 (Homo sapiens) (UniProt Q12809); assay: qHTS Assay for Small Molecule Inhibitors of the Human hERG Channel Activity (AID 588834);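 further: top concentration of the series differs between compounds; lower thallium flux fluorescence means stronger hERG block; nearly all actives have a fitted effect of over 50% in size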
# Summary of the method: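 Thallium-flux (FluxOR) read-out on FDSS: fluorescence read 10 s before and 2 min after stimulation buffer. hERG-BacMam-transduced U2OS cells, compound exposure about 10 min. AC50 by standard Hill equation.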
# [26] = target: N-terminal Xaa-Pro-Lys N-methyltransferase 1 (Homo sapiens) (UniProt Q9BV86); assay: qHTS Assay for Inhibitors of N-terminal methyltransferase 1 (NTMT1): LOPAC validation of the NTMT1 SAHH-coupled ThioGlo3 Assay (AID 1347143);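 further: SAH from peptide methylation measured as thiol fluorescence via SAHH coupling and ThioGlo3; nearly all actives have a fitted effect of over 70% in size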
# Summary of the method: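 Steps: dispense 125nM NTMT1; pin-transfer test compounds at several concentrations, with 1uM RCC1-6 peptide as control; incubate 1 min; start with reagent holding 100uM SAM, 10uM SAHH, 15uM ThioGlo3; read at 0 and 30 min.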
# Chain of Nucleoprotein (Lymphocytic choriomeningitis virus (strain Armstrong)) (P09992 whole entry, looked up): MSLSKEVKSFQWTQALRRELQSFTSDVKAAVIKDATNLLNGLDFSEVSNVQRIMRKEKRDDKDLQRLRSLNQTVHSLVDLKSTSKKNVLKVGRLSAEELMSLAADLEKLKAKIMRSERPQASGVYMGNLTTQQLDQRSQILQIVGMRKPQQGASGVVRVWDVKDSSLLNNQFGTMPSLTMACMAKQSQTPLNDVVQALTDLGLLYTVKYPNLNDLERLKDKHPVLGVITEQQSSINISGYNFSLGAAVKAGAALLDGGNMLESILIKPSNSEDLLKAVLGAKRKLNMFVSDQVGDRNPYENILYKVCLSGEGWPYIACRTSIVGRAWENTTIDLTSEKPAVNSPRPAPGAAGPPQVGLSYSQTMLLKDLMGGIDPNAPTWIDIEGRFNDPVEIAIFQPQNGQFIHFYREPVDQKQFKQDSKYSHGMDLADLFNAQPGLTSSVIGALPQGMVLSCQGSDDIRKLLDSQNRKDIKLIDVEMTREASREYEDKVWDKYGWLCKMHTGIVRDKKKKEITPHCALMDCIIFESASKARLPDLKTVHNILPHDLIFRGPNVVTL
# Chain of ATP-dependent DNA helicase Q1 (Homo sapiens) (P46063 whole entry, looked up): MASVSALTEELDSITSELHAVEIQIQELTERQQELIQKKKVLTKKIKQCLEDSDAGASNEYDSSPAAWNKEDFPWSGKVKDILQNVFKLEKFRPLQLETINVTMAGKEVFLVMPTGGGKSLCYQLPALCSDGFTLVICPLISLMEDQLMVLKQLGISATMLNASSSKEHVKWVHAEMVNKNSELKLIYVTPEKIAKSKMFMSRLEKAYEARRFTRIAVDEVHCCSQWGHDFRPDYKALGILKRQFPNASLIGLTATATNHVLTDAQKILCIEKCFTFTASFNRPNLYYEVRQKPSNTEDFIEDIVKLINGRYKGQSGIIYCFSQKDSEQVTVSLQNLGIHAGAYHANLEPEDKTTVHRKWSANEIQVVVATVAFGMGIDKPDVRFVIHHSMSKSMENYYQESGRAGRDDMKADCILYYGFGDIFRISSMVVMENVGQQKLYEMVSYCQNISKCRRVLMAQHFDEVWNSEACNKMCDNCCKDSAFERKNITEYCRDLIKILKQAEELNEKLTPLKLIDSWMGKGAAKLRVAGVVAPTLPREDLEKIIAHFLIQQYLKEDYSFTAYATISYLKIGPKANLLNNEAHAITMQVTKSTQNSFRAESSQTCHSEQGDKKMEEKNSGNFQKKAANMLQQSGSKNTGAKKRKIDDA
# Chain of Transient receptor potential cation channel subfamily V member 1 (Homo sapiens) (Q8NER1 whole entry, looked up): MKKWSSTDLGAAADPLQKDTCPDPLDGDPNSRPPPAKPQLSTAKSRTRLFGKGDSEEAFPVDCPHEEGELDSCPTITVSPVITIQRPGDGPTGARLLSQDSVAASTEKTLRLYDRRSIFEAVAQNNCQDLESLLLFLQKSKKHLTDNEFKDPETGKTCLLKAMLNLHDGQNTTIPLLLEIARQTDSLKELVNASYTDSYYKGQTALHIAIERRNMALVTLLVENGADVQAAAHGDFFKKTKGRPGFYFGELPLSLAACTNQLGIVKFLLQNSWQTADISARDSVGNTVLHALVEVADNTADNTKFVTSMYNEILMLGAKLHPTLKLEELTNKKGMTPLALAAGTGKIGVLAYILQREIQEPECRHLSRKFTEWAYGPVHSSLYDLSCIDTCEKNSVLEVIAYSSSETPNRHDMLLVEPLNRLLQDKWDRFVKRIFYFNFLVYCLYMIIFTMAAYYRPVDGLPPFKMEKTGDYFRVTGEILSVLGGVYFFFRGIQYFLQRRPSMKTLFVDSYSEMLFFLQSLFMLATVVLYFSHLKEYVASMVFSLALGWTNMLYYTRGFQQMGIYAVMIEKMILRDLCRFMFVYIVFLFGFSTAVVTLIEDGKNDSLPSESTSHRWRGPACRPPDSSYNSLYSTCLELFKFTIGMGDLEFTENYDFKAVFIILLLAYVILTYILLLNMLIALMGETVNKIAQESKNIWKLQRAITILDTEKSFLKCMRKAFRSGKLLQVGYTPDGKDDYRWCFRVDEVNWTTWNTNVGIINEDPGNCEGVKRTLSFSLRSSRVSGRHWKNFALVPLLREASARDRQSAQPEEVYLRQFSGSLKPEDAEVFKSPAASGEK
# Chain of Ferritin light chain (Equus caballus) (P02791 2-175 limits assumed): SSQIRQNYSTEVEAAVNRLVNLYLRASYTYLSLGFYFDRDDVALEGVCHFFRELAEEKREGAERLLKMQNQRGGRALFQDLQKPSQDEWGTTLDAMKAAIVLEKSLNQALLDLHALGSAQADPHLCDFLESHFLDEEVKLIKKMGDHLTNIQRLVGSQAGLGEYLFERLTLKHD
# Chain of Thyrotropin receptor (Homo sapiens) (P16473 whole entry, looked up): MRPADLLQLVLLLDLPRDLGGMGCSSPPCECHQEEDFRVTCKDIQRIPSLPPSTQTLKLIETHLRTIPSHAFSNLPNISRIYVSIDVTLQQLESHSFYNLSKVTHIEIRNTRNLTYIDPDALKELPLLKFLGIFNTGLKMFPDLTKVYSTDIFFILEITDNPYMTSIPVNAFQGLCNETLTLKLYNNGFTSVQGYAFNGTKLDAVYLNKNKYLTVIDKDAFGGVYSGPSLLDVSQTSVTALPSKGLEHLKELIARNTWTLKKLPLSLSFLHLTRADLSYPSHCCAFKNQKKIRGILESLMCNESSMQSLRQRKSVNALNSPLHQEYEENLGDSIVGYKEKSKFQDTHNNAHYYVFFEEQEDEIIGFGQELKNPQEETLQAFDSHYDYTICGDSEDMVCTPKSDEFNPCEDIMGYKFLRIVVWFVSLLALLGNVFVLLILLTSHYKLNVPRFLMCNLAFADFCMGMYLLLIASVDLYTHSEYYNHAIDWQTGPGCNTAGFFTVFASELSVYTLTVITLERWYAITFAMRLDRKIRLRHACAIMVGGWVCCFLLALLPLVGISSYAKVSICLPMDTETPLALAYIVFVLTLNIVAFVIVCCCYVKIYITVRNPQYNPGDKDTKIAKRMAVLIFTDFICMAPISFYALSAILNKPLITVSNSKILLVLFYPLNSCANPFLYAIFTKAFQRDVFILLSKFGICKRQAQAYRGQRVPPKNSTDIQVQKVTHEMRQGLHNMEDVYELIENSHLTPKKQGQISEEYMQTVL
# Chain of N-terminal Xaa-Pro-Lys N-methyltransferase 1 (Homo sapiens) (Q9BV86 whole entry, looked up): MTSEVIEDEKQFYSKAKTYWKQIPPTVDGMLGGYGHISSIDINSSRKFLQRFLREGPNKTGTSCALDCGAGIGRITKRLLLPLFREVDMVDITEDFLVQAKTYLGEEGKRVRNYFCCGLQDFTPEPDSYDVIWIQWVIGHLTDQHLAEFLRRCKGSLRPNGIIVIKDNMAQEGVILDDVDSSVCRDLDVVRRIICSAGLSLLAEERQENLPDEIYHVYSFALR
# Chain of M-phase phosphoprotein 8 (Homo sapiens) (Q99549 whole entry, looked up): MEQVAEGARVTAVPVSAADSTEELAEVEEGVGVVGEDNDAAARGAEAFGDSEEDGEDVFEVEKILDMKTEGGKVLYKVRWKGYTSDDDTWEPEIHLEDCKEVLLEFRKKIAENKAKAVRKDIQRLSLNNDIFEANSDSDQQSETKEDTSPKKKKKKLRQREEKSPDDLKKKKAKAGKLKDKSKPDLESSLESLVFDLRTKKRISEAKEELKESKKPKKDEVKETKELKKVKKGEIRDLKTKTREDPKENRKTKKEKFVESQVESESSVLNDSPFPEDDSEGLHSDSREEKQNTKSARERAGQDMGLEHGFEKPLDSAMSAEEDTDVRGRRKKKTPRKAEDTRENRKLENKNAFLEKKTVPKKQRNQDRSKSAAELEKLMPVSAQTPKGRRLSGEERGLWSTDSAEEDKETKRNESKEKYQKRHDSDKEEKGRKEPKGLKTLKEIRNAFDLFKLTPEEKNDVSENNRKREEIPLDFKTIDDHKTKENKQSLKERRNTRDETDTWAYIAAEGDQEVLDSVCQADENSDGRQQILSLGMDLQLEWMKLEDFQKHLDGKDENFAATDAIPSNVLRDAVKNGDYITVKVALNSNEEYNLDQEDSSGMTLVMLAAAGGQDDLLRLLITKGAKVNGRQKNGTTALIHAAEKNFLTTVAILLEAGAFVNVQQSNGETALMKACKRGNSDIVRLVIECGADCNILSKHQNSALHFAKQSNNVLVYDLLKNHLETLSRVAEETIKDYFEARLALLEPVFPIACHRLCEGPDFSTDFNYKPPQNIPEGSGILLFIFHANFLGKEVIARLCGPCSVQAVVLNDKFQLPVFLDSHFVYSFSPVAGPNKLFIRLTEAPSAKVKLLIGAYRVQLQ
# Chain of Thyrotropin-releasing hormone receptor (Homo sapiens) (P34981 whole entry, looked up): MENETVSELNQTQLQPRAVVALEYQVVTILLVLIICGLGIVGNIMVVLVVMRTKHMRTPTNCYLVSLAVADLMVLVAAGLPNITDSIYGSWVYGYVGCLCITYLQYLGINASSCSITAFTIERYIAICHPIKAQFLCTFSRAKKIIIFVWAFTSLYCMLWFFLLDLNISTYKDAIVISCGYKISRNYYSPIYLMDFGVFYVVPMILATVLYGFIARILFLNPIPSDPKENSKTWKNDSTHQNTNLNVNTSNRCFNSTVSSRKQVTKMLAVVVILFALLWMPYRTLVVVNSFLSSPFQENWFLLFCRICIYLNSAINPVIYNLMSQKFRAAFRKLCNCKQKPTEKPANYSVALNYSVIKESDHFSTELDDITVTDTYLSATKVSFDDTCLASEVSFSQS
# Chain of Galactokinase (Homo sapiens) (P51570 whole entry, looked up): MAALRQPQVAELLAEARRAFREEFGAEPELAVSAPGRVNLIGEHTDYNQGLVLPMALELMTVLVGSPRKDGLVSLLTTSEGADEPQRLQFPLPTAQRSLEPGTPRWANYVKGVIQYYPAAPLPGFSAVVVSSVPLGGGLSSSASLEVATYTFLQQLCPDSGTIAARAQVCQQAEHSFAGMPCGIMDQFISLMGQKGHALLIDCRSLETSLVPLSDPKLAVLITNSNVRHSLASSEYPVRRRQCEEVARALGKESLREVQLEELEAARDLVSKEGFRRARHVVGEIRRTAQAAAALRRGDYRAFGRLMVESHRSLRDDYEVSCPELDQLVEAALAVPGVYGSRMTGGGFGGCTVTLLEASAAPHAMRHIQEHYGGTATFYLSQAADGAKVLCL
smiles,measurement,setting,value
O=C(Oc1ccccc1)c1ccccc1C(=O)Oc1ccccc1,Potency,[1],inactive
same,Potency,[2],inactive
same,Potency,[3],inactive
same,Potency,[4],inactive
COc1cc2c(c(OC)c1OC)-c1c(cc(OC)c(OC)c1OC)C[C@](C)(O)[C@@H](C)C2,Potency,[1],inactive
same,Potency,[2],inactive
same,Potency,[3],inactive
same,Potency,[4],inactive
CC(=O)OCC1=C(C(=O)[O-])N2C(=O)[C@@H](NC(=O)CCC[C@@H](N)C(=O)[O-])[C@H]2SC1.[Zn+2],outcome,[5],inactive
same,Potency,[6],inactive
same,Potency,[7],inactive
same,outcome,[8],inactive
same,Potency,[9],inactive
same,Potency,[10],inactive
same,Potency,[11],inactive
same,Potency,[12],inactive
same,outcome,[13],inactive
same,outcome,[14],inactive
same,Potency,[15],inactive
same,Potency,[16],inactive
same,Potency,[17],inactive
same,Potency,[18],inactive
same,Potency,[19],inactive
same,Potency,[20],44.7 µM (active)
same,outcome,[21],inactive
same,outcome,[22],inactive
same,activation,[23],1.25%
same,outcome,[24],inactive
same,Potency,[25],inactive
same,Potency,[1],inactive
same,Potency,[2],inactive
same,Potency,[3],inactive
same,Potency,[4],inactive
same,outcome,[26],inactive
CC1(C)C=Cc2c(c3c(c4c(=O)c(-c5ccc(O)cc5)coc24)OC(C)(C)CC3)O1,Potency,[1],inactive
same,Potency,[2],inactive
same,Potency,[3],inactive
same,Potency,[4],inactive
C/C=C1\CN2[C@H]3C[C@@]45c6ccccc6N(C)[C@H]4[C@@H]2CC1C3[C@H]5O (some centres not stated),Potency,[1],inactive
same,Potency,[2],inactive
same,Potency,[3],inactive
same,Potency,[4],inactive
C[C@]1(CC/C(=C/CO)CO)[C@H](CO)CC[C@@]23COC(=O)C2=CCC[C@@H]31,Potency,[1],inactive
same,Potency,[2],inactive
same,Potency,[3],inactive
same,Potency,[4],inactive
COc1ccc(C(=O)OCCc2ccc(O)cc2)cc1,Potency,[1],inactive
same,Potency,[2],inactive
same,Potency,[3],inactive
same,Potency,[4],inactive
COc1ccc2c(=O)c(-c3ccccc3)c(C)oc2c1,Potency,[1],inactive
same,Potency,[2],inactive
same,Potency,[3],inactive
same,Potency,[4],inactive
CCCCCCCCCCC(C)=O,Potency,[1],inactive
same,Potency,[2],inactive
same,Potency,[3],inactive
same,Potency,[4],inactive
C/C=C/c1cc(OC)c2c(c1)[C@H](C)[C@@H](c1ccc(O)c(OC)c1)O2,Potency,[1],inactive
same,Potency,[2],inactive
same,Potency,[3],inactive
same,Potency,[4],inactive
CCC/C=C/C/C=C/C=C/C=N/NN=O,Potency,[1],inactive
same,Potency,[2],inactive
same,Potency,[3],inactive
same,Potency,[4],inactive
CC(C)C(O)(C(=O)OC[C@@H]1CC[N+]2([O-])CCCC12)C(C)O (some centres not stated),Potency,[1],inactive
same,Potency,[2],inactive
same,Potency,[3],inactive
same,Potency,[4],inactive
NC1(Cc2ccc(Cl)cc2)CCN(c2ncnc3[nH]ccc23)CC1,Potency,[1],9.68 µM (active)
same,Potency,[2],2.73 µM (active)
same,Potency,[3],7.69 µM (active)
same,Potency,[4],9.68 µM (active)
Cc1cc(OCCCc2c(C(=O)O)n(Cc3cccnc3)c3c(-c4c(COc5ccc(N6CCN([S+](C)(=O)[O-])CC6)cc5)nn(C)c4C)cccc23)cc(C)c1Cl,Potency,[1],inactive
same,Potency,[2],inactive
same,Potency,[3],inactive
same,Potency,[4],inactive
COc1cc2oc(=O)c3c4c(cc5ccc(c1CCN(C)C)c2c53)OCO4,Potency,[1],inactive
same,Potency,[2],inactive
same,Potency,[3],inactive
same,Potency,[4],inactive
